RECQ1 inh – blocks DNA unwinding by human RECQ1 | RECQ1 DNA unwinding, red fluorescence kinetic read | Potency, µM (titrated, usually from 57.3 µM), inactives show top-dose activity, negative = inhibition, hits mostly inhibitors | hit rate 0.54% among 240,000;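 also: potency is read from the fitted curve at half-maximal effect; plate controls were vehicle for no effect and no enzyme for full effect; nearly all actives have a fitted effect of over 30% in size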
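50 nM RECQ1T1 preincubated 15 min with compound in Tris pH 8.0 buffer with MgCl2, DTT, Tween-20 and 2.5 ug/ml poly(dI-dC); started with 200 nM TAMRA/BHQ-2 forked duplex and 2 mM ATP. Unwinding read as fluorescence (525/598 nm), two reads 2 h apart.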
PI5P4Ka inh – PI5P4K alpha (human) kinase inhibition; P48426; PI5P4Kalpha enzyme, ADP-Glo luminescence, 60 min; stronger effect = lower value; max response, %; hit rate 1.2% among 330,000; AID 652105; active = max response of -50% or lower; inconclusive = between -30% and -50%; inactive = -30% or higher; also: value at the top dose of about 77 µM
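ADP-Glo luminescence end-point after a 60 min room-temperature kinase reaction. PI5P4Kalpha and substrate in HEPES pH 7.4 buffer with EGTA, 0.1% CHAPS and 5% DMSO; ATP at 5 microM final.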
WRN inhibitor – WRN helicase (human) inhibition. WRN helicase unwinding, fluorescent forked duplex, kinetic. Potency, µM (highest dose often 114 µM), for the others: at the top dose activity change, negative = inhibition, hits mostly inhibitors. hit rate 0.46% among 360,000. AID 651768; also: potency is read from the fitted curve at half-maximal effect; nearly all actives have a fitted effect of over 55% in size
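Fluorescence dequenching readout, ex 525 nm/em 598 nm, kinetic mode: forked duplex DNA (100 nM final) with adjacent fluorophore and quencher unwound by WRN (20 nM final) with 2 mM ATP. Compound preincubation 15 min, room temperature.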
BLM helicase inh – Bloom syndrome helicase (human) inhibition. hit rate 0.2% among 350,000. AID 2528. recombinant BLM DNA unwinding, fluorescence dequenching. Potency, µM (highest dose often 56.1 µM), inactives show top-dose activity change, negative = inhibition, actives largely listed as inhibitors;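 also: potency is read from the fitted curve at half-maximal effect; plate controls were vehicle for no effect and no enzyme for full effect; nearly all actives have a fitted effect of over 35% in size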
APEX1 inh – inhibitors of human APE1 endonuclease | Potency, µM (top dose mostly 65.8 µM), for the others: at the top dose activity change, negative = inhibition, hits mostly inhibitors | AID 2517 | hit rate 0.35% among 350,000 | recombinant APE1, TAMRA/BHQ-2 abasic DNA cleavage fluorescence;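 also: potency is read from the fitted curve at half-maximal effect; plate controls were vehicle for no effect and reference inhibitor for full effect; nearly all actives have a fitted effect of over 55% in size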
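Substrate: short duplex with […] THF abasic site, 5'-TAMRA and 3'-BHQ-2, 50 nM final. APE1 at 0.75 nM, preincubated 15 min RT with compound. Fluorescence increase from first to third read measured activity.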
FEN1 inhibitor – inhibitors of human flap endonuclease 1. Recombinant FEN1 flap cleavage, fluorescence, 15 min. Potency, µM (series often up to 114 µM), inactives show at the highest dose activity change, negative = inhibition, usual class: inhibitors. hit rate 0.35% among 390,000. AID 588795; also: potency is read from the fitted curve at half-maximal effect; nearly all actives have a fitted effect of over 65% in size
Target sequence (P39748 whole entry, looked up): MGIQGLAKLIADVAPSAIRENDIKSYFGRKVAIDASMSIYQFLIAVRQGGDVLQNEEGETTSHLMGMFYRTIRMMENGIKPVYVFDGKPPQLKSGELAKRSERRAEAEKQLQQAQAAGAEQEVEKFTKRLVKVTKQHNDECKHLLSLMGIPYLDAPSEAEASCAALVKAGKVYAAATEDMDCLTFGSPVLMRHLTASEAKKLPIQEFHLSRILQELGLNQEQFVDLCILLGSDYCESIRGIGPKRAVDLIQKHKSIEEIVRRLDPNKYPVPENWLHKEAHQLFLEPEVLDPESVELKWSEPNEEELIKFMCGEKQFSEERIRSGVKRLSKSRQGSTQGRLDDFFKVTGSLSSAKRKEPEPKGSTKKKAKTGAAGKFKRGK
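Enzyme 10 nM, 15 min RT preincubation with compound; start with substrate 50 nM final; reads at 0 and 15 min; qHTS titration, four-parameter Hill fit.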
ADP-Glo counter – counter-screen for PI5P4K inhibitors: ADP-Glo detection interference, no enzyme; ADP-Glo detection counter-screen, luciferase luminescence, no enzyme; shares compounds with PI5P4Ka inh; 1,100 tested, under 10 active; Potency, µM (doses to about 76.9 µM), inactives show at the highest dose activity change, negative = inhibition, most hits filed as inhibitors
An asterisk follows results filed as active; [ ] = dose if it differs, or a comment. In the library only some 1.5% were active in any assay of this set; here they are far more common. Unless noted, calls follow the shape of the dose curve; as a rule, active = well fitted curve in the direction sought with a large enough effect; inconclusive = small, poorly fitted or top-dose-only effect, or another doubt; inactive = no such curve, though single readings can be large; an effect the other way counts as inactive or inconclusive. Unless noted, % is scaled to controls: 0 for no effect and ±100 for the full control effect.

Cc1ccc(NC(=O)c2cccc(C(=O)Nc3ccc(C)cc3C(=O)O)c2)c(C(=O)O)c1 was read as PI5P4Ka inh -83*, WRN inhibitor -13%[11.6 µM], BLM helicase inh -8%, APEX1 inh 5%, FEN1 inhibitor inconclusive and ADP-Glo counter 3%.
O=S1(=O)CC(N2CCSCC2)CN1Cc1cn(Cc2ccc(F)cc2)nn1 (configuration not stated) was read as PI5P4Ka inh -28, WRN inhibitor -5% and ADP-Glo counter 2%.
O=C(COc1ccccc1)Nc1cccc(-c2ccc(N3CCOCC3)nn2)c1 was read as PI5P4Ka inh -13, WRN inhibitor -4%, APEX1 inh 18%, FEN1 inhibitor 5% and ADP-Glo counter -14%.
C[C@@H]1C=C(C(=O)NCc2nc3ccccc3[nH]2)O[C@H](OCCCCO)C1 was read as PI5P4Ka inh -27, WRN inhibitor 2%, FEN1 inhibitor -2% and ADP-Glo counter -3%.
`NC(=O)c1ccc(-n2c(CCC(=O)O)ccc2-c2cccs2)cc1` gave RECQ1 inh -1%, PI5P4Ka inh -80*, WRN inhibitor -6%, BLM helicase inh 4%, APEX1 inh 35%, FEN1 inhibitor -3% and ADP-Glo counter 2%.
`COP1(=O)CC(O)C(O)C(COCc2ccccc2)O1` (configuration not stated) gave RECQ1 inh inactive, BLM helicase inh 4%, APEX1 inh 3% and FEN1 inhibitor 16%.
For NC(=O)C1CCN(CC(=O)Nc2ccc3c(c2)OCCO3)CC1 the results were PI5P4Ka inh -63*, WRN inhibitor 6%, APEX1 inh 40%, FEN1 inhibitor -14% and ADP-Glo counter -5%.
For COc1cc(/C=N/NC(=O)c2ccc3c(c2)OCCO3)cc(Br)c1O the results were PI5P4Ka inh -5, WRN inhibitor -13%, BLM helicase inh -5%, APEX1 inh 30% and FEN1 inhibitor -18%.
For Cc1cccc(N2CCN(c3nc4ccc(C(=O)c5ccccc5)cc4n4cnnc34)CC2C)c1 (configuration not stated) the results were BLM helicase inh -7% and FEN1 inhibitor 21%.
COc1ccccc1N1CCN(C(=O)c2ccc(C(C)(C)C)cc2)CC1 was read as RECQ1 inh -3%, PI5P4Ka inh -62*, WRN inhibitor 50µM*, BLM helicase inh -5%, APEX1 inh -1%, FEN1 inhibitor 6% and ADP-Glo counter -6%.
Screening Cc1oc2ccc(OCc3ccccc3Cl)cc2c1C(=O)O returned PI5P4Ka inh -61*, WRN inhibitor 1%, BLM helicase inh -3%, APEX1 inh 35%, FEN1 inhibitor 16% and ADP-Glo counter -5%.
For Cc1cc(O)ccc1Nc1cc(-c2cccc(N(C)C)c2)ncn1 the results were WRN inhibitor 5% and ADP-Glo counter -6%.
Screening CCN(CC(=O)N1CCC(C(N)=O)CC1)S(=O)(=O)c1cc(Cl)ccc1Cl returned PI5P4Ka inh -52*, WRN inhibitor 8%, FEN1 inhibitor 0% and ADP-Glo counter 4%.
For COc1ccc(C)cc1N/C(N)=N/c1nc(C)cc(C)n1 the results were RECQ1 inh 4%, PI5P4Ka inh -6, WRN inhibitor 0%, BLM helicase inh -11%, APEX1 inh 1% and FEN1 inhibitor -5%.
Screening CCOC(=O)CNC(=O)C1CCCCC1 returned FEN1 inhibitor -2%.

Screening data as filed in PubChem BioAssay.
